For 34 targets, log2 fold change results are on record in the supplement of paper PMC10849652.

About 7,900 targets were measured; listed, in parts, are those with a hit and a random draw of the rest. About 0.6% of all pairs of compound and target were hits.

Chain of UniProt Q15906 (Q15906 whole entry, looked up): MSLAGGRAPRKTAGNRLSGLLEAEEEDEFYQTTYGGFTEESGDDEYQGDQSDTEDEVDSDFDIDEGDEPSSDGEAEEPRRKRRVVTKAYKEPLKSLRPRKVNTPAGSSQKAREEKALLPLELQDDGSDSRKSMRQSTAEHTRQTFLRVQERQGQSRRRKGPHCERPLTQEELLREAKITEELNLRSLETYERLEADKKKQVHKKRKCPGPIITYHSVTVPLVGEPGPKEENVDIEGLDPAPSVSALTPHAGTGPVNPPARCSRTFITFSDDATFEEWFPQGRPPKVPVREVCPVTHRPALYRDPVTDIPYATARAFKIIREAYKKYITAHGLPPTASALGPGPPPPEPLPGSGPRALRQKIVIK
Chain of UniProt Q5TAX3 (Q5TAX3 whole entry, looked up): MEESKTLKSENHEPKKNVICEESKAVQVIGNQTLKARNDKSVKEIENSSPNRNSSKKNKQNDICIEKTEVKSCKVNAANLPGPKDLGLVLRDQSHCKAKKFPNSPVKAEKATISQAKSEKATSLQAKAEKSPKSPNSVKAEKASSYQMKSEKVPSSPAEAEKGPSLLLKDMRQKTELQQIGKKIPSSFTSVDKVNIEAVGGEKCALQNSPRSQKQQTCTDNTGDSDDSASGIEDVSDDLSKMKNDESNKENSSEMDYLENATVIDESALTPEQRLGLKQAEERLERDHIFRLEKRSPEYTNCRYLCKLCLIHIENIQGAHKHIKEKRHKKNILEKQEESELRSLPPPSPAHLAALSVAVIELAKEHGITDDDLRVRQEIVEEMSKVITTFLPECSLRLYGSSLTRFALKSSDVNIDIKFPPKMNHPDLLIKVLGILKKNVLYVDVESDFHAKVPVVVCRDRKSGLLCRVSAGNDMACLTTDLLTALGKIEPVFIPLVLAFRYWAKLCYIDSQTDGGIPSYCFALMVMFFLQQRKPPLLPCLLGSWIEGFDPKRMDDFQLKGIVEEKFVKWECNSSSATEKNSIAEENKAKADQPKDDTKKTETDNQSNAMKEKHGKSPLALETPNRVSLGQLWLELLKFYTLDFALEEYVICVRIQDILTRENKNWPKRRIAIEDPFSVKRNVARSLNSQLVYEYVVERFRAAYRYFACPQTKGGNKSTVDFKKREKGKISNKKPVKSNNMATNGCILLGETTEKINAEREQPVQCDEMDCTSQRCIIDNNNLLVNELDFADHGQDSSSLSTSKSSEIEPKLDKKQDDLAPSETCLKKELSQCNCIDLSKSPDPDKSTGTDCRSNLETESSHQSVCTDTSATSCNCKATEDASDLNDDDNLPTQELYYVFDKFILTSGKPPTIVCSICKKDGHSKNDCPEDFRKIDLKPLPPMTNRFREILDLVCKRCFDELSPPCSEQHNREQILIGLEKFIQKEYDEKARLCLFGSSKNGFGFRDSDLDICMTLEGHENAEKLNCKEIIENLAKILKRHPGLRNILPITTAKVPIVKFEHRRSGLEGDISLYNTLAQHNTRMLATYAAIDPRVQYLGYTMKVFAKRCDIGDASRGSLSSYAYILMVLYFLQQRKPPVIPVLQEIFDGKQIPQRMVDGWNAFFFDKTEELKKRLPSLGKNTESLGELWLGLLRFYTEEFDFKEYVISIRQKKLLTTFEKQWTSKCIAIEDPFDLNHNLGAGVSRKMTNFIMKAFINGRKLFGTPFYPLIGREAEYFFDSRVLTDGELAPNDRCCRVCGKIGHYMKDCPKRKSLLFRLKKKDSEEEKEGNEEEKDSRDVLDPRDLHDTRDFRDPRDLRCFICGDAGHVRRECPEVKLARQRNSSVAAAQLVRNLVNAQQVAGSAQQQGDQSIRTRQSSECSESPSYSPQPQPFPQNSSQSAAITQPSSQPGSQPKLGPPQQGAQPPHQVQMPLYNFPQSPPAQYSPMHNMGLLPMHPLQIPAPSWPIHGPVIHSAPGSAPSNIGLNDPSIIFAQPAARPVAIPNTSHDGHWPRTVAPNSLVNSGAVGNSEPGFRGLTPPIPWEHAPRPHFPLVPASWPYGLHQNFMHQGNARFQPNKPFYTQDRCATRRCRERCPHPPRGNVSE
Chain of UniProt Q629K1 (Q629K1 whole entry, looked up): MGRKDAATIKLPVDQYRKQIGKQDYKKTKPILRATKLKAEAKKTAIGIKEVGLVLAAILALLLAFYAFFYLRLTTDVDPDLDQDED
Chain of UniProt Q86TN4 (Q86TN4 whole entry, looked up): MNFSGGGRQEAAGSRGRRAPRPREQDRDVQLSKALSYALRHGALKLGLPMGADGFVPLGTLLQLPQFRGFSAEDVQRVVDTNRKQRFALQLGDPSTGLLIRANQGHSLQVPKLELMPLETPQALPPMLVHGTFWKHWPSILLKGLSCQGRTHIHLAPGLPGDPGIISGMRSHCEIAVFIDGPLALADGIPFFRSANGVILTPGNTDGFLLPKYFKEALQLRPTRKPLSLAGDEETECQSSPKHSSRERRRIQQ
Chain of UniProt Q8NE00 (Q8NE00 whole entry, looked up): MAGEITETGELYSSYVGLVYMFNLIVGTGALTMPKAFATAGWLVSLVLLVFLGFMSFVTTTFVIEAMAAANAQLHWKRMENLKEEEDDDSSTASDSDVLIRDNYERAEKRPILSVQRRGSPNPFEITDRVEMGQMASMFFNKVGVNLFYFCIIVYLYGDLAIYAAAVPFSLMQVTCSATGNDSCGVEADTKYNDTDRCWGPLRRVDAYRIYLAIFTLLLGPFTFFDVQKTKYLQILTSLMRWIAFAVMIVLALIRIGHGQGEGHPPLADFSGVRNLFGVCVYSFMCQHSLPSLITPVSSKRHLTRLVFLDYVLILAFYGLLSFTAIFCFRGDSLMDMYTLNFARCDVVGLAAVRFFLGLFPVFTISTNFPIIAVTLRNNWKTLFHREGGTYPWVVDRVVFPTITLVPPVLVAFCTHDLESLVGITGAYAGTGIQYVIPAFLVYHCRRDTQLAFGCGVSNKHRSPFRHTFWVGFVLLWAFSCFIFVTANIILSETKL
Chain of UniProt P36406 (P36406 whole entry, looked up): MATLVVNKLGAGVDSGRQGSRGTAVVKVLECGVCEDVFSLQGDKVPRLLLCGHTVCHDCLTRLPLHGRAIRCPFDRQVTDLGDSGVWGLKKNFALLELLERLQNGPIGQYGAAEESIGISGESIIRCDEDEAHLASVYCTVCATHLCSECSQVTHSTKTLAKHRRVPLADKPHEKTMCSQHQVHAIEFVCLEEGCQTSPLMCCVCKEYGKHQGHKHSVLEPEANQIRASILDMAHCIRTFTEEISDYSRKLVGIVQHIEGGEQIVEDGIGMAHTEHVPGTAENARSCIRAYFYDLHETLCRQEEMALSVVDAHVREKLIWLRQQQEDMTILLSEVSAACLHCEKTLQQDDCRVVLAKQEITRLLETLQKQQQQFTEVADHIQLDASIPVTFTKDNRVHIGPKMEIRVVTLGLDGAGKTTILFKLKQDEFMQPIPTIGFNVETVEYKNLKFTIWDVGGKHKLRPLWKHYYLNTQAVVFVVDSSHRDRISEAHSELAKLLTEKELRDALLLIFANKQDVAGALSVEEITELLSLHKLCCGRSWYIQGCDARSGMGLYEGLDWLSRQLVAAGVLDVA
Chain of UniProt Q502W6 (Q502W6 whole entry, looked up): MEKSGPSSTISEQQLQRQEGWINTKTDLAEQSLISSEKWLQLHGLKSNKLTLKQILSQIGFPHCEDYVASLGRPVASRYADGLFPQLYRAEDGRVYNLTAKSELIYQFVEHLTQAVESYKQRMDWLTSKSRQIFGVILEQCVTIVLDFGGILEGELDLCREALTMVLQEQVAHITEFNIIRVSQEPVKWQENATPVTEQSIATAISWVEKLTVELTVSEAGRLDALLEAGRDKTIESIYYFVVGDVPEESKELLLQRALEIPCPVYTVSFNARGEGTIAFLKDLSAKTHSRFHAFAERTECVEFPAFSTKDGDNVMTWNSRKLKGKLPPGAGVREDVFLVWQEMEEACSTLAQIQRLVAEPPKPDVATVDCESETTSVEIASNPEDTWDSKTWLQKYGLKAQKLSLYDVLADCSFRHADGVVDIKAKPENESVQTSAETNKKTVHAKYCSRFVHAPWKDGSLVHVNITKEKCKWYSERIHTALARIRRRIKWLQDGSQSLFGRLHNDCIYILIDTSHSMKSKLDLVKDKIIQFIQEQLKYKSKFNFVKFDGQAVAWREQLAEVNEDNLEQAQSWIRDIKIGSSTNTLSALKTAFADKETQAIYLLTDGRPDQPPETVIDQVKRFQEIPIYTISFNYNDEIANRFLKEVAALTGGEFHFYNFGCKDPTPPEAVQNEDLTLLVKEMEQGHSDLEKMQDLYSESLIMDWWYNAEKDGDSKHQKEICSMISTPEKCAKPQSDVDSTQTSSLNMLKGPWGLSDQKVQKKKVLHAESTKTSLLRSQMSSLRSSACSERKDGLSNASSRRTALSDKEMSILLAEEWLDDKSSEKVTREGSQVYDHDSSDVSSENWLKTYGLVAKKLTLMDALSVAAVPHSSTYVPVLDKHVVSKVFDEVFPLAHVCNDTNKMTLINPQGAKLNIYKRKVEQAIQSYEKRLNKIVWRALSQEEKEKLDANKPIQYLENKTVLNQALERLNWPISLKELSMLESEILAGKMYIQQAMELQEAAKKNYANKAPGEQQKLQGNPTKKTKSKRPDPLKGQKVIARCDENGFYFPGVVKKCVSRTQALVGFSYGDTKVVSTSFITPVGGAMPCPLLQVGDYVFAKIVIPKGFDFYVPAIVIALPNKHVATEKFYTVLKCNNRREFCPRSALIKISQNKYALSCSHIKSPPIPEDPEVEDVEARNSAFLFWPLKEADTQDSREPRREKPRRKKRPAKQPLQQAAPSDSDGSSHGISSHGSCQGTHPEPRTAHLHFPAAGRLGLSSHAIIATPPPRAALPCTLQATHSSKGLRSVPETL
Chain of UniProt Q86XT9 (Q86XT9 whole entry, looked up): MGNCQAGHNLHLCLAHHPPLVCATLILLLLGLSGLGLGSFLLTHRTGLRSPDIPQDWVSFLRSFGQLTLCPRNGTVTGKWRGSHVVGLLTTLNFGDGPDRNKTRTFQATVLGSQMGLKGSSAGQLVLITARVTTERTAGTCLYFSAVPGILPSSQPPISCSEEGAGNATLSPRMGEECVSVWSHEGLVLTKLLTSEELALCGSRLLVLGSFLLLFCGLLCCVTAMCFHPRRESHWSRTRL

Compound in the first experiment: COC1=CC=C(C=C1)CN2C=CC3=C2C=C(C=C3)C(=O)NO
Description: log2 fold change, soluble protein after heating vs DMSO (PISA); higher = thermal stabilisation; K562 cells, 10 uM, 30 min; active = over 0.2 and 3.5 SD of the protein, either way, in both replicates (recomputed). The gist of the method: (§1)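 K562 cells at 2×10^6 cells/mL were treated with 10 μM compound for 30 min. Aliquots were heated for 3 min across 48°C-58°C, pooled, and extracted in PBS with 0.5% NP-40 at 4°C; soluble protein was the supernatant after 21,000xg for 90 min. Soluble protein was quantified by TMTpro 16plex LC-MS/MS with channel sums equalised, and reported as log2 fold change in thermal stability against DMSO controls, with values from duplicates.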
With TOM1 (UniProt O60784), the log2 fold change was 0.078 (inactive).
On the same count and under the same terms, with WARS1 (UniProt G3V5U1) the figure was -0.557 (inactive).
Still for that read-out and setting: with U2AF1L5 (UniProt P0DN76) the figure was -0.034 (inactive); with TMEM41A (UniProt Q96HV5), -0.123 (inactive); with TRPT1 isoform 4 (UniProt Q86TN4), -0.088 (inactive).
Still for that read-out and setting: the result for TMEM104 (UniProt Q8NE00) reads 0.134 (inactive); that for WARS1 (UniProt G3V277), -0.163 (inactive); that for WDR75 (UniProt Q8IWA0), -0.071 (inactive).
TRIQK (UniProt Q629K1): the log2 fold change was -0.002 (inactive).
Same read-out and setting: with VWA3B isoform 6 (UniProt Q502W6) the figure was -0.156 (inactive); with WDR46, A0A0G2JJL1, -0.108 (inactive).
On the same count and under the same terms, with XAB2 (UniProt Q9HCS7) the figure was -0.174 (inactive); with TUT4 (UniProt Q5TAX3), -0.265 (inactive); with TRIM23 (UniProt P36406), 0.019 (inactive).
Still for that read-out and setting: the result for TUBA4A (UniProt C9JJQ8) reads 0.083 (inactive).

Compound in the next experiment: CON(C)C(=O)N1N=C(c2cc(F)ccc2F)S[C@@]1(CCCN)c1ccccc1 [filanesib]
The experiment is described as above. The essentials:
as §1
For TSPAN13 (UniProt O95857), the log2 fold change was -0.041 (inactive).
Consider TOM1 (UniProt O60784), for which the log2 fold change is -0.061 (inactive).
Still for that read-out and setting: with WARS1 (UniProt G3V5U1) the figure was 0.025 (inactive); with TMEM41A (UniProt Q96HV5), -0.158 (inactive); with USP48 (UniProt Q86UV5), -0.016 (inactive).
Take TRPT1 isoform 4 (UniProt Q86TN4): the log2 fold change is -0.053 (inactive).
For the target UBXN8 (UniProt O00124), the log2 fold change was 0.069 (inactive).
Still for that read-out and setting: the result for ULBP1 (UniProt Q9BZM6) reads 0.071 (inactive); that for TMEM219 (UniProt Q86XT9), -0.065 (inactive); that for TRIM5 (UniProt Q9C035), 0.121 (inactive).
Still for that read-out and setting: with WARS1 (UniProt G3V3P2) the figure was 0.087 (inactive); with WARS1 (UniProt G3V277), 0.066 (inactive).
The same measure, in the same setting: the result for UBE2D1 (UniProt P51668) reads -0.003 (inactive); that for VPS72 isoform 2 (UniProt Q15906), 0.084 (inactive).
As for TMEM268 isoform 3 (UniProt Q5VZI3), the log2 fold change was -0.064 (inactive).
For VDAC1 (UniProt C9JI87), the log2 fold change was 0.001 (inactive).
Still for that read-out and setting: the result for TRIQK (UniProt Q629K1) reads 0.1 (inactive).
As for WDR46, A0A0G2JJL1, the log2 fold change is 0.533 (inactive).
On the same count and under the same terms, the result for XIAP (UniProt P98170) reads 0.046 (inactive); that for TXNRD1 isoform 7 (UniProt Q16881), -0.034 (inactive); that for UFM1 isoform 2 (UniProt P61960), -0.12 (inactive).
In the case of TMEM8A (UniProt Q9HCN3), the log2 fold change was 0.188 (inactive).
On the same count and under the same terms, the result for TUT4 (UniProt Q5TAX3) reads 0.092 (inactive).
As to TRIM23 (UniProt P36406), the log2 fold change is -0.031 (inactive).
For WDR4 isoform 3 (UniProt P57081), the log2 fold change is -0.007 (inactive).
The same measure, in the same setting: with UBE2J2 isoform 3 (UniProt Q8N2K1) the figure was 0.146 (inactive).
The same measure, in the same setting: with TUBA4A (UniProt C9JJQ8) the figure was 0.016 (inactive).

Compound in a further experiment: CO[C@H]1C[C@@H]2CC[C@@H](C)[C@@](O)(O2)C(=O)C(=O)N2CCCC[C@H]2C(=O)O[C@H]([C@H](C)C[C@@H]2CC[C@H](n3cnnn3)[C@H](OC)C2)CC(=O)[C@H](C)/C=C(\C)[C@@H](O)[C@@H](OC)C(=O)[C@H](C)C[C@H](C)/C=C/C=C/C=C/1C [zotarolimus]
The description is as above. The gist of the method:
as §1
As for TSPAN13 (UniProt O95857), the log2 fold change was 0.022 (inactive).
As for TMEM104 (UniProt Q8NE00), the log2 fold change is -0.01 (inactive).
Still for that read-out and setting: the result for UBXN8 (UniProt O00124) reads -0.028 (inactive); that for ULBP1 (UniProt Q9BZM6), 0.022 (inactive); that for TMEM219 (UniProt Q86XT9), -0.181 (inactive).
For TRIM5 (UniProt Q9C035), the log2 fold change is -0.066 (inactive).
Same read-out and setting: the result for UBE2D1 (UniProt P51668) reads -0.006 (inactive); that for WDR75 (UniProt Q8IWA0), -0.078 (inactive); that for VPS72 isoform 2 (UniProt Q15906), -0.008 (inactive).
Still for that read-out and setting: the result for TMEM268 isoform 3 (UniProt Q5VZI3) reads 0.104 (inactive).
Still for that read-out and setting: the result for VDAC1 (UniProt C9JI87) reads -0.217 (inactive).
As for TVP23C (UniProt Q96ET8), the log2 fold change was -0.006 (inactive).
Same read-out and setting: the result for TRIQK (UniProt Q629K1) reads -0.08 (inactive); that for VWA3B isoform 6 (UniProt Q502W6), -0.083 (inactive); that for XIAP (UniProt P98170), 0.008 (inactive).
For UFM1 isoform 2 (UniProt P61960), the log2 fold change was -0.048 (inactive).
On the same count and under the same terms, the result for WARS1 (UniProt G3V227) reads 0.086 (inactive).
Still for that read-out and setting: the result for TMEM8A (UniProt Q9HCN3) reads -0.093 (inactive).
On the same count and under the same terms, with TUT4 (UniProt Q5TAX3) the figure was -0.237 (inactive); with TRIM23 (UniProt P36406), 0.036 (inactive).
On to UBE2J2 isoform 3 (UniProt Q8N2K1), for which the log2 fold change is -0.031 (inactive).
The same measure, in the same setting: the result for TUBA4A (UniProt C9JJQ8) reads -0.041 (inactive).

Compound in a further experiment: COc1cc(C(=O)O)ccc1NC(=O)[C@@H]1N[C@@H](CC(C)(C)C)[C@](C#N)(c2ccc(Cl)cc2F)[C@H]1c1cccc(Cl)c1F [idasanutlin]
The description is as above. The gist of the method: as §1
With U2AF1L5 (UniProt P0DN76), the log2 fold change is -0.051 (inactive).
Same read-out and setting: the result for TMEM41A (UniProt Q96HV5) reads 0.024 (inactive).
The same measure, in the same setting: with TRPT1 isoform 4 (UniProt Q86TN4) the figure was -0.194 (inactive).
Consider TMEM104 (UniProt Q8NE00), for which the log2 fold change is -0.081 (inactive).
On the same count and under the same terms, the result for UBXN8 (UniProt O00124) reads -0.116 (inactive).
On to ULBP1 (UniProt Q9BZM6), for which the log2 fold change is 0.036 (inactive).
The same measure, in the same setting: the result for TMEM219 (UniProt Q86XT9) reads -0.017 (inactive); that for TRIM5 (UniProt Q9C035), -0.086 (inactive).
The same measure, in the same setting: the result for WARS1 (UniProt G3V277) reads 0.127 (inactive); that for UBE2D1 (UniProt P51668), -0.083 (inactive).
Still for that read-out and setting: the result for WDR75 (UniProt Q8IWA0) reads 0.177 (inactive); that for VPS72 isoform 2 (UniProt Q15906), 0.062 (inactive); that for TMEM268 isoform 3 (UniProt Q5VZI3), -0.135 (inactive).
Regarding VDAC1 (UniProt C9JI87), the log2 fold change was -0.018 (inactive).
On the same count and under the same terms, with TVP23C (UniProt Q96ET8) the figure was -0.124 (inactive); with VWA3B isoform 6 (UniProt Q502W6), -0.41 (inactive); with XIAP (UniProt P98170), 0.009 (inactive).
Same read-out and setting: with UFM1 isoform 2 (UniProt P61960) the figure was 0 (inactive).
As for WARS1 (UniProt G3V227), the log2 fold change is -0.047 (inactive).
On the same count and under the same terms, the result for UBE2J2 isoform 3 (UniProt Q8N2K1) reads 0.092 (inactive).
